Source: PubChem BioAssay (NCI)
This is part of a sample that, as a whole, favours compounds with a hit. Of some 83,000 tested, about 20% had one in any assay.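 Treatment: one concentration, 48 hours, 96-well format. Scoring: percent growth, with anything below 10 considered active.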 Unmarked numbers belong to inactive results. Calls of active or inactive are those of the source.

What follows are compounds tested on M14 melanoma (assay: NCI-60 one-dose screen, 48 h (100 = growth as untreated, 0 = no growth, -100 = all killed)). Conditions: 10 µM unless noted.

| SMILES | growth |
| --- | --- |
| CN(C)Cc1ccc(NC(=O)c2cncc(C#Cc3cnc(N)c4ncccc34)c2)cc1C(F)(F)F | -54.7% (active) |
| COC(=O)c1c(C)nc(C)c2c1C(=O)C=C(NCc1ccccc1)C2=O | 66.9% |
| N#CSc1c[nH]c2ccc(/C=C/C(=O)/C=C(O)/C=C/c3ccc4[nH]cc(SC#N)c4c3)cc12 | -5.11% (active) |
| Cc1ccc(-c2nc(SCC(=O)N3CCN(c4cc5c(cc4F)c(=O)c(C(=O)O)cn5C4CC4)CC3)nc(Cl)c2C#N)cc1 | 99% |
| COC(=O)/C=C1/SC(=NCc2ccccc2)N(CCc2c[nH]c3ccccc23)C1=O | 80.5% |
| C=C(C)[C@@H]1CC[C@]2(C(=O)N3CCN(C)CC3)CC[C@]3(C)[C@H](CC[C@@H]4[C@@](C)(CCC(=O)O)[C@H](C(=C)C)CC[C@]43C)[C@@H]12 | 87.1% |
| Nc1[nH]nc2nc(-c3ccccc3)n3c4ccccc4nc3c12 | 99.5% |
| CN1CCOCCN(C)Cc2ccc3ccc(cc3c2)CN(C)CCOCCN(C)Cc2ccc3ccc(cc3c2)C1 | 99.4% |
| COc1ccc(/C=N/Nc2c3ccccc3nc3ccccc23)cc1 | 106% |
| C=C1C(=O)O[C@H]2[C@H]1CC/C(CNC(=O)Cc1c[nH]c3ccccc13)=C\CC[C@@]1(C)O[C@@H]21 | 3.28% (active) |
| COc1ccc2c(c1)CC[C@@H]1[C@@H]2CC[C@]2(C)c3c(cc(C#N)c4c3sc3ccccc34)C[C@@H]12 | 161% |
| O=C(c1c[nH]c2ccccc12)c1n[nH]c(=S)n1-c1ccc([N+](=O)[O-])cc1 | 95.9% |
| Cc1c2cnccc2c(C)c2c1c1cc(CO)ccc1n2C | -90.9% (active) |
| COc1cc(-c2nccc3[nH]c(-c4cccc5[nH]ccc45)nc23)cc(OC)c1OC | 20.6% |
| Clc1ccc(-c2nc(C(Cl)Cl)nc3cc(-c4ccccc4)nn23)cc1 | 24.2% |
| CC1=Nc2cnc(Nc3ccc(N4CCCCC4)cc3)nc2Nc2ccccc21 | 71.5% |
| CN(C)c1ccc([C@@H](C(=O)Nc2cccc([N+](=O)[O-])c2)N(C(=O)c2cc3ccccc3[nH]2)c2cccc([N+](=O)[O-])c2)cc1 | 93.7% |
| O=C(CSc1nnnn1-c1ccccc1)Nc1ccc(Oc2ccccc2)cc1 | 111% |
| COc1cc(/C=C/C(=O)c2cccc(-n3cc(-c4ccc(Cl)cc4)[nH]c3=O)c2)ccc1O | 85.8% |
| Oc1c(CN2CCC(N3CCOCC3)CC2)cc(Cc2cc(CN3CCC(N4CCOCC4)CC3)c(O)c3ncccc23)c2cccnc12 | 11.3% |
| c1ccc2cc(Cn3cc(CSc4nc5ccccc5s4)nn3)ccc2c1 | 99.4% |
| CN(C)Cc1cc(C(C)(C)C)cc(Br)c1O | 101% |
| CCN(CC)CCOc1ccc(/C(=C(\C)Cc2ccc(OC)cc2)c2ccc(OC(=O)NCc3ccccc3)cc2)cc1 | -61.5% (active) |
| C=C1C(=O)O[C@H]2[C@H]1CC/C(COC(=O)NCc1ccc(Cn3c(=O)sn(-c4ccc(I)cc4)c3=O)cc1)=C\CC[C@@]1(C)O[C@@H]21 | 73.1% |
| O=c1oc2ccccc2cc1-c1nn(-c2ccccc2)cc1-c1nn[nH]n1 | 98.2% |
| O=c1oc2c(cc1-c1ccccc1)c(=O)[nH]c1ccccc12 | 99.7% |
| CC1=C(Cl)C(=O)c2cc(C)ccc2C1=O | 112% |
